Test [1] deals with TRPC4 beta (transient receptor potential cation channel C4), mouse. Nature of the test: activators of mouse TRPC4 channel, confirmation, cell-based, Fluo4 calcium, HEK293 TRPC4beta/mu-opioid, duplicates, 10 µM (AID 2426;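 active = fluorescence ratio normalized to control raised more than 50% in primary screen plus both repeat runs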). Particulars: Fluo4 calcium fluorescence, at 10 µM; hits give high values.
Test [2] has as its system transient receptor potential cation channel C4 beta (TRPC4), mouse. Kind of test: activators of mouse TRPC4 channel, confirmation, cell-based, second round, Fluo4, HEK293 TRPC4beta/mu-opioid, 1 µM (AID 2461;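 active = primary screen active and over 50% activation in each of two duplicate runs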). Particulars: Fluo4 calcium fluorescence, at 1 µM; hits give high values.
The subject of test [3] is TRPC4 (transient receptor potential cation channel C4 beta), mouse. Kind of test: positive allosteric modulators of mouse TRPC4, confirmation, cell-based, second round, Fluo-4, HEK293 TRPC4beta/mu-opioid, 1 µM (AID 2554;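 active = primary screen hit whose fluorescence ratio, in both repeats, exceeds the weak agonist control mean by 3 SD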). Particulars: DAMGO EC20, Fluo-4 calcium flux, at 1 µM; hits give high values. A general note: A change in cytosolic calcium serves as a functional read-out for many receptors and channels.

Test [4] concerns TRPC4 beta (transient receptor potential cation channel C4), mouse. Nature of the test: positive allosteric modulators of mouse TRPC4, confirmation, cell-based, Fluo-4, HEK293 TRPC4beta/mu-opioid (AID 2555;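 active = primary screen hit whose calcium fluorescence ratio, in both repeats, exceeds the weak agonist control mean by 3 SD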). The conditions noted are these: DAMGO EC20, Fluo-4 calcium flux, at 10 µM; hits give high values.
For test [5], the target named is Short transient receptor potential channel 4 (Mus musculus) (UniProt Q9QUQ5). Kind of test: inhibitors of mouse TRPC4 channel, confirmation, cell-based, Fluo4, HEK293 TRPC4beta/mu-opioid (AID 2636;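 active = calcium signal cut by more than 3 SD below the full-agonist control yet still positive, in both repeats and the earlier primary screen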). Particulars: DAMGO, Fluo4 calcium flux, at 10 µM; hits give high values.
The target is the same in test [6]. Nature of the test: inhibitors of mouse TRPC4 channel, confirmation, cell-based, second round, Fluo4, HEK293 TRPC4beta/mu-opioid, 1 µM (AID 2637;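 active = calcium signal ratio cut to more than 3 SD under the fully stimulated control mean yet still positive, in both repeats and the primary screen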;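 for inhibition: percent of integrated ratio relative to wells lacking test compound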). The conditions noted are these: Fluo4 calcium flux, DAMGO, at 1 µM; hits give high values.
Test [7] shares this target. Kind of test: mouse TRPC4 channel activators, dose response, cell-based, HEK293 TRPC4/mu-opioid, Fluo-4 calcium (AID 434937;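 active = primary screen activator hit with a dose response curve and TRPC4 channel activation at any tested dose; inactive = no activation, no dose response, or not a primary hit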).
The target is the same in test [8]. Kind of test: TRPC4 positive allosteric modulators, dose response, cell-based, HEK293 TRPC4/mu-opioid, Fluo-4 calcium, EC20 DAMGO (AID 434941).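 Note: calcium entry triggered by an EC20 dose of DAMGO at the co-expressed mu-opioid receptor.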
Test [9] concerns the target Short transient receptor potential channel 6 (Mus musculus) (UniProt Q61143). Nature of the test: inhibition of mouse TRPC6 channel, confirmation, selectivity assay for TRPC4 inhibitor project, cell-based, HEK293, membrane potential dye, duplicate (AID 434948;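 active = active in primary screen and both duplicates, each dropping signal beyond three positive-control SD with fluorescence still positive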). Particulars: HEK293 TRPC6, membrane potential dye fluorescence, at 10 µM, stimulated with maximal-effect acetylcholine; hits give high values.

For test [10] the target is unchanged. Kind of test: activation of mouse TRPC6 channel, confirmation, selectivity assay for TRPC4 activator project, cell-based, HEK293, membrane potential dye, duplicate (AID 434950;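 active = membrane potential signal rise above negative control mean plus 3 SD in both duplicates, also active in the earlier TRPC4 screen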). The conditions noted are these: HEK293 TRPC6, membrane potential fluorescence, at 10 µM; hits give high values.
For test [11] the target is unchanged. Kind of test: TRPC6 potentiation by TRPC4 potentiator hits, confirmation, selectivity assay for TRPC4 potentiator project, HEK293 cells, membrane potential dye, duplicate (AID 434952;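 active = compound raising the membrane signal above positive-control mean plus 3 SD in both repeats, and a primary screen hit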). Particulars: HEK293 TRPC6, membrane potential dye fluorescence, at 10 µM, maximal acetylcholine added after compound; hits give high values.
For test [12], the target named is Short transient receptor potential channel 4 (Mus musculus) (UniProt Q9QUQ5). Nature of the test: calcium flux activators in TRPC4/5HT1a cells, counter-screen for TRPC4 activator project, cell-based, second counter screen, HEK293 TRPC4/5HT1a, Fluo-4 (AID 434977;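 active = calcium signal rise above buffer-control mean plus 5 SD in both duplicates, and also a hit in the primary screen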). Particulars: Fluo-4 calcium flux, at 10 µM; hits give high values.
The nature of test [13]: calcium flux inhibitors in TRPC4/5HT1a cells, confirmation, counter-screen for TRPC4 inhibitor project, cell-based, second counter screen, HEK293 TRPC4/5HT1a, Fluo-4 (AID 434978;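 active = primary screen active whose calcium signal fell more than 3 SD beyond the full-serotonin control mean in both duplicate plates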;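 for outcome: serotonin given first at submaximal then at maximal dose after compound preincubation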). Particulars: Fluo-4 calcium flux, at 10 µM, serotonin added to trigger calcium flux; hits give high values.
Test [14] relates to TRPC4 (mouse), co-expressed with 5HT1a in HEK293. Kind of test: calcium flux potentiators in TRPC4/5HT1a cells, confirmation, counter-screen for TRPC4 potentiator project, cell-based, second counter screen, HEK293 TRPC4/5HT1a, Fluo-4 (AID 434979;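 active = signal rise over 3 SD above mean of control wells given weak agonist, in both repeats and first screen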). Particulars: Fluo-4 calcium flux, at 10 µM, serotonin added at its EC20 dose; hits give high values.
Test [15] is described as follows: calcium flux activation in mu-opioid HEK293 cells, confirmation, counter-screen for TRPC4 activator project, cell-based, HEK293 mu-opioid receptor line (AID 449723;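 active = hit in primary screen, with calcium signal over 5 SD above buffer well mean in both duplicates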;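 note: counter screen cells carry the mu-opioid receptor alone and lack TRPC4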). The conditions noted are these: Fluo-4 calcium fluorescence, at 10 µM; hits give high values.
The nature of test [16]: calcium flux enhancement in mu-opioid HEK293 cells, confirmation, counter-screen for TRPC4 allosteric potentiator project, cell-based, HEK293 mu-opioid receptor line (AID 449724;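 active = calcium signal rise more than 3 SD above the low-dose agonist control mean, in both duplicate plates and the primary screen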;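 note: HEK293 cells carrying mu-opioid receptor only with no TRPC4 channel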). Particulars: Fluo-4 calcium flux, at 10 µM, compound added before EC20 DAMGO stimulus; hits give high values.

Molecules are shown by their SMILES. For some assays here: Results with a measured potency or affinity are listed apart. Activity calls are given as the source filed them.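 Rule for the calls, unless noted: active = earlier screen potentiator hit that boosts the TRPC4 ion channel at some dose, with a dose response; inactive = no potentiation, no dose response, or not a prior hit.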

Sequence of Short transient receptor potential channel 4 (Mus musculus) (Q9QUQ5 whole entry, looked up): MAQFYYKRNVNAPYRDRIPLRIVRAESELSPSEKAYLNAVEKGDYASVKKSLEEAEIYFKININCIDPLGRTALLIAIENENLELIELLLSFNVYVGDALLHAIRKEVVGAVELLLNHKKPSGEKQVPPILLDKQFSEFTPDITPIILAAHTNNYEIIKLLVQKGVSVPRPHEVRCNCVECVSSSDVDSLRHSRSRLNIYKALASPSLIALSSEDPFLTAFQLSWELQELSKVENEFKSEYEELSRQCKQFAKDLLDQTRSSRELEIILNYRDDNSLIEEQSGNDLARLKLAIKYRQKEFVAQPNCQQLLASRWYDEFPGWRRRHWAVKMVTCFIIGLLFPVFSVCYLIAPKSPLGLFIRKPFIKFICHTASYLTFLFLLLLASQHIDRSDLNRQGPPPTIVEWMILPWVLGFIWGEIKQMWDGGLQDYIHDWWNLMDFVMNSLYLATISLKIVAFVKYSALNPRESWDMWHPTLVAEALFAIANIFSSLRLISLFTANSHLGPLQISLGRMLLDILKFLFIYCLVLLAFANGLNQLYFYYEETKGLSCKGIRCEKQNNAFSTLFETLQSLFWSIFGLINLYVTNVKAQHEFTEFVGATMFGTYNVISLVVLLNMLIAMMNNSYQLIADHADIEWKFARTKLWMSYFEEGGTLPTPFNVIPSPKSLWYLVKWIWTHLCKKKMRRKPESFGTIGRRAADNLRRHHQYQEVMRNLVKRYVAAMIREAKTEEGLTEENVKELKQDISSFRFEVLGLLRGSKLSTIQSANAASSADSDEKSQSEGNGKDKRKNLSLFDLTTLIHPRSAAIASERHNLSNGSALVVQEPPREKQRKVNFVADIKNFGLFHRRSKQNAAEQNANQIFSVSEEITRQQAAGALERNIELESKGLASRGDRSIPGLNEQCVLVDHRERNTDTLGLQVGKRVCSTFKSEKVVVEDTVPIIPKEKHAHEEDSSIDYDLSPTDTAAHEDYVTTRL
Sequence of Short transient receptor potential channel 6 (Mus musculus) (Q61143 whole entry, looked up): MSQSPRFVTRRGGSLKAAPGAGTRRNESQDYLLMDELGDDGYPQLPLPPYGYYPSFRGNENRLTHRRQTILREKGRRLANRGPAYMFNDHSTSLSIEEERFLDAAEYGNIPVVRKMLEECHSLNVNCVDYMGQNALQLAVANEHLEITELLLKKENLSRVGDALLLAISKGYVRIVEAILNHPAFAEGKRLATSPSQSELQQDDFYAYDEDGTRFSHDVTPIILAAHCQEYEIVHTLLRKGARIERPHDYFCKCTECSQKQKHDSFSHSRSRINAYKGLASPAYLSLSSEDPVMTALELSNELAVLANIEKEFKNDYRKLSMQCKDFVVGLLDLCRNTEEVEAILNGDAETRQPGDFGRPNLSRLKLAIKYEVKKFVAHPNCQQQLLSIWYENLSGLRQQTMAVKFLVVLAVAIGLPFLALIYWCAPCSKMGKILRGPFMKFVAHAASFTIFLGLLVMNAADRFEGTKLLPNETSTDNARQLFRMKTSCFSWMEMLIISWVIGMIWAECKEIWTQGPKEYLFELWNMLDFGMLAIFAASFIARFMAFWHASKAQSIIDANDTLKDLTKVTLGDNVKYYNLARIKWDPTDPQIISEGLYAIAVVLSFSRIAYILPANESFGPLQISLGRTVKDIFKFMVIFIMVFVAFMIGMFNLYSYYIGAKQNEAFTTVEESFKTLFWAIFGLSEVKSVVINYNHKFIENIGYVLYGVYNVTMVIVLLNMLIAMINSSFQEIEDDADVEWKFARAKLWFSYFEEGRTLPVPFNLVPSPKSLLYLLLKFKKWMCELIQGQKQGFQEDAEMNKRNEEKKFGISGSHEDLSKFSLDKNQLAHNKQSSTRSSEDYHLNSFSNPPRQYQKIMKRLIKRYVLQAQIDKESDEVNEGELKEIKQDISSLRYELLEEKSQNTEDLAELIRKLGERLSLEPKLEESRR

Take `Cc1cccc(N(C(=O)c2snc(C(N)=O)c2N)C(C(=O)NCC2CCCO2)c2ccc3ncccc3c2)c1` (centres undefined): the outcome in test [1], in test [2], in test [3], in test [4], in test [6] and in test [7] was inactive. In addition, the result in test [8], in test [9], in test [10], in test [11], in test [12] and in test [13] was inactive. The result in [14], in [15] and in test [16] was inactive. Besides, the inhibition (as a rule, the change of the read-out against control, counted positive when it falls) in test [5] is 85% (active).

`CN(CC1CCCN(CCc2cccc(C(F)(F)F)c2)C1)C(=O)c1cc2ccccc2o1` (centres undefined): the result in [1], in test [2], in test [3], in test [4], in test [6] and in test [7] was inactive. Besides, the result in test [8], in test [9], in test [10], in [11], in test [12] and in [14] was inactive. Also, the outcome in [15] and in test [16] was inactive. The inhibition is 85% (active) in [5] and 1.18% (active) in test [13].

On to `COc1ccc(CN(C(=O)c2snc(C(N)=O)c2N)C(CC(C)C)C(=O)NC2CCCCC2)cc1` (centres undefined), for which the outcome in test [1], in test [2], in test [3], in test [4], in [6] and in test [7] was inactive. For the same molecule, the outcome in [8], in [9], in test [10], in test [11], in test [12] and in test [14] was inactive. Moreover, the outcome in test [15] and in test [16] was inactive. Moreover, the inhibition in test [5] is 82% (active); in test [13] it was 30.8% (active).

On to `O=C(COC(=O)c1c(Cl)cccc1Cl)Nc1ccccc1Br`, for which the outcome in test [1], in test [2], in [3], in test [4], in test [6] and in test [7] was inactive. Further, the result in [8], in test [9], in [10], in [11], in [12] and in [14] was inactive. Besides, the outcome in test [15] and in [16] was inactive. Moreover, the figures for the inhibition in test [5] and in test [13] were 71% (active) and 29.5% (active), respectively.

For `CC12CCC(C/C1=N/OC(=O)c1cccc([N+](=O)[O-])c1)C2(C)C` (centres undefined), the result in test [1], in test [2], in test [3], in test [4], in test [7] and in test [8] was inactive. Also, the outcome in test [9], in [10], in test [11], in test [12], in test [14] and in [15] was inactive. The outcome in [16] was inactive. In addition, the inhibition is 82% (active) in test [5], 40% (active) in test [6] and 28.3% (active) in test [13].

For the molecule `Cc1cc(C(=O)N/N=C\c2cc(C(C)(C)C)ccc2O)n[nH]1`, the result in test [1], in [2], in test [3], in test [4], in [6] and in test [7] was inactive. In addition, the result in [8], in [9], in test [10], in [11], in test [12] and in test [14] was inactive. The result in test [15] and in [16] was inactive. The inhibition in [5] was 84% (active); in [13] it was 24.2% (active).

Consider `Cc1ccc(N2CCN(C(=O)c3ccccc3F)CC2)c(C)c1`, for which the result in test [1], in test [2], in test [3], in test [4], in [7] and in test [8] was inactive. Also, the call in test [9], in test [10], in [11], in test [12], in [14] and in test [15] was inactive. For the same molecule, the result in [16] was inactive. The inhibition is 84% (active) in [5], 41% (active) in test [6] and 26.6% (active) in test [13].

Regarding `CCOC(=O)c1c(NC(=O)C2CCCCC2C(=O)O)sc2c1CCCCC2` (centres undefined), the outcome in test [1], in [2], in test [3], in test [4], in test [6] and in test [7] was inactive. In addition, the outcome in test [8], in test [9], in [10], in test [11], in test [12] and in test [14] was inactive. In addition, the result in [15] and in test [16] was inactive. Further, the inhibition in [5] was 80% (active); in [13], 42.6% (active).

Consider `CCOC(=O)c1c(N)sc(C(O)(C(F)(F)F)C(F)(F)F)c1-c1ccccc1`, for which the outcome in test [1], in test [2], in test [3], in test [4], in test [6] and in test [7] was inactive. The result in [8], in [9], in [10], in [11], in [12] and in test [14] was inactive. Further, the outcome in test [15] and in test [16] was inactive. For the same molecule, the inhibition in [5] is 66% (active); in test [13], 36.8% (active).

As for `Cc1cccc(CCN(C(=O)c2snc(C(N)=O)c2N)C(C(=O)NCC2CCCO2)c2ccc(F)cc2)c1` (centres undefined), the outcome in test [1], in [2], in test [3], in test [4], in test [7] and in test [8] was inactive. Besides, the call in test [9], in test [10], in test [11], in [12], in test [14] and in test [15] was inactive. Moreover, the outcome in test [16] was inactive. Also, the inhibition in test [5] is 74% (active); in test [6] it was 68% (active); in test [13] it was 46.3% (active).

Turning to `CCN(CC)Cc1cc(CCNC(=O)c2ccc(Cl)cc2)ccc1O`, the outcome in test [1], in test [2], in test [3], in test [4], in test [7] and in test [8] was inactive. Besides, the result in [9], in [10], in test [11], in test [12], in [14] and in test [15] was inactive. The result in test [16] was inactive. The inhibition in [5] was 97% (active); in [6], 75% (active); in test [13], 31.2% (active).

Regarding `Cc1cc(-c2sccc2C)nc(-n2cccc2)n1`, the outcome in test [1], in [2], in test [3], in test [4], in test [6] and in test [7] was inactive. The outcome in test [8], in [9], in test [10], in test [11], in [12] and in test [13] was inactive. The outcome in test [14], in test [15] and in [16] was inactive. In [5], the inhibition is 91% (active).

As for `Cn1cc(CN2CCCCC2CO)c(-c2ccc(Oc3ccccc3)cc2)n1` (centres undefined), the outcome in test [1], in test [2], in test [3], in test [4], in [7] and in test [8] was inactive. The outcome in test [9], in test [10], in test [11], in test [12], in [14] and in test [15] was inactive. Moreover, the result in [16] was inactive. Moreover, the inhibition was 86% (active) in test [5], 41% (active) in test [6] and 39.6% (active) in test [13].

Consider `OC1(c2cccs2)CN(c2ccc(Cl)cc2)C2=[N+]1CCCC2` (centres undefined), for which the outcome in [1], in [2], in test [3], in [4], in [6] and in [7] was inactive. Also, the outcome in [8], in test [9], in test [10], in test [11], in test [12] and in [14] was inactive. The result in test [15] and in test [16] was inactive. For the same molecule, the inhibition in test [5] was 72% (active); in test [13], 35.1% (active).

(Values after PubChem BioAssay.)
